A number with no mark means an inactive call. Records with an inconclusive call do not appear. Where a call stands in place of a potency, no number is given. The source made the active and inactive calls. Unless noted, calls follow the shape of the dose curve; as a rule, active = well fitted curve in the direction sought with a large enough effect in the repeat runs; inconclusive = weak or mixed curves; inactive = no such curve, though single readings can be large; an effect the other way counts as inactive or inconclusive.
Legend:
[1] = A CellTox Green Cytotoxicity Assay to monitor cytotoxicity in HepG2 cells - 0 hour (AID 1224882); details: CellTox Green fluorescence; series mostly up to 76.8 µM; also: nearly all actives have a fitted effect of over 35% in size
Outline: (§1)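 HepG2 cells were seeded together with the CellTox Green dye at 600 cells/well, left 5 h at 37 C/5% CO2, then given compounds in DMSO. Fluorescence from dye bound to dead-cell DNA was read repeatedly over 40 h of treatment at 37 C.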

[2] = A CellTox Green Cytotoxicity Assay to monitor cytotoxicity in HepG2 cells - 32 hour (AID 1224883); details: CellTox Green fluorescence; series mostly up to 76.8 µM; also: nearly all actives have a fitted effect of over 50% in size
Outline: as §1

[3] = A CellTox Green Cytotoxicity Assay to monitor cytotoxicity in HEK293 cells - 8 hour (AID 1224884); details: CellTox Green fluorescence; series mostly up to 76.8 µM; also: nearly all actives have a fitted effect of over 35% in size
Outline: (§2)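 HEK293 cells premixed with CellTox Green dye were seeded at 600 cells/well and left 5 h at 37 C/5% CO2 before pin transfer of 23 nL compound in DMSO. Fluorescence from dye bound to dead-cell DNA was read during 40 h treatment.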

[4] = qHTS RealTime-Glo MT Cell Viability Assay in HepG2 cells - 16 hour (AID 1224885); details: RealTime-Glo luminescence; series mostly up to 76.8 µM; also: nearly all actives have a fitted effect of over 50% in size
Outline: (§3)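 Luminescence read-out: viable HepG2 cells reduce a prosubstrate to a NanoLuc substrate, giving a signal proportional to live cell number. Reads taken at 0, 8, 16, 24, 32 and 40 h of compound exposure at 37 C.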

[5] = qHTS RealTime-Glo MT Cell Viability Assay in HEK293 cells - 24 hour (AID 1224886); details: RealTime-Glo luminescence; series mostly up to 76.8 µM; also: top concentration of the series differs between compounds; nearly all actives have a fitted effect of over 50% in size
Outline: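 Nonlytic real-time viability readout: viable cells convert prosubstrate to NanoLuc substrate, giving luminescence proportional to live cell number. HEK293, 600 cells/well, compound added after 5 h, continuous culture at 37 C.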

[6] = qHTS RealTime-Glo MT Cell Viability Assay in HEK293 cells - 8 hour (AID 1224887); details: RealTime-Glo luminescence; series mostly up to 76.8 µM; also: top concentration of the series differs between compounds; nearly all actives have a fitted effect of over 50% in size
Outline: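 HEK293 cells mixed with RealTime-Glo reagents (NanoLuc plus cell-permeant prosubstrate) at 600 cells/well, preincubated 5 h at 37 C/5% CO2, then given 23 nL compound in DMSO. Nonlytic luminescence from viable cells was read at 0, 8, 16, 24, 32 and 40 h.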

[7] = A CellTox Green Cytotoxicity Assay to monitor cytotoxicity in HEK293 cells - 16 hour (AID 1224888); details: CellTox Green fluorescence; series mostly up to 76.8 µM; also: nearly all actives have a fitted effect of over 35% in size
Outline: as §2

[8] = qHTS RealTime-Glo MT Cell Viability Assay in HepG2 cells - 0 hour (AID 1224889); details: RealTime-Glo luminescence; series mostly up to 76.8 µM; also: nearly all actives have a fitted effect of over 50% in size
Outline: as §3

[9] = A CellTox Green Cytotoxicity Assay to monitor cytotoxicity in HepG2 cells - 8 hour (AID 1224890); details: CellTox Green fluorescence; series mostly up to 76.8 µM; also: nearly all actives have a fitted effect of over 45% in size
Outline: as §1

[10] = qHTS assay to identify small molecule antagonists of the estrogen receptor alpha (ER-alpha) signaling pathway using the BG1 cell line in the presence of 0.1 nM 17-beta-estradiol - cell viability counter screen (AID 1259241); details: VM7Luc4E2 (BG1) viability, CellTiter-Fluor protease, 22 h, 0.1 nM estradiol agonist added; series mostly up to 92.4 µM; also: nearly all actives have a fitted effect of over 40% in size; also: potency is read from the fitted curve at half-maximal effect
Outline: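 Estradiol-stimulated (0.1 nM) VM7Luc4E2 cells exposed to compounds 22 hr; viability measured by fluorescence of cleaved CellTiter-Fluor substrate after 30 min.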

[11] = target: Estrogen receptor (Homo sapiens) (UniProt P03372); experiment: qHTS assay to identify small molecule antagonists of the estrogen receptor alpha (ER-alpha) signaling pathway using the BG1 cell line in the presence of 0.1 nM 17-beta-estradiol (AID 1259244); details: VM7Luc4E2 (BG1) ERE-luciferase, antagonist mode, 0.1 nM E2, 22 h; series mostly up to 92.4 µM; also: nearly all actives have a fitted effect of over 50% in size
Outline: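 VM7Luc4E2 cells (endogenous full-length ER-alpha, stable 4xERE-luciferase) were grown 5 days in phenol red-free medium with charcoal-stripped FBS, then exposed 22 h at 37C to compounds plus 0.1 nM (final) 17beta-estradiol; ONE-Glo luminescence read-out.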

[12] = qHTS assay to identify small molecule HDAC inhibitors (AID 1259364); details: HCT-116 HDAC-Glo I/II luminescence, 2 h; series mostly up to 92.4 µM; also: nearly all actives have a fitted effect of over 45% in size; also: potency is read from the fitted curve at half-maximal effect
Outline: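 Wild-type HCT-116 cells were plated overnight, exposed to compounds for 2 h at 37 °C, then given HDAC-Glo class I/II luminogenic reagent for 30 min at room temperature before luminescence was read.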

[13] = qHTS assay to identify small molecule agonists of the sonic hedgehog signaling (Shh) pathway - cell viability counter screen (AID 1259366); details: NIH/3T3 Gli1-Luc viability, CellTiter-Fluor, 24 h; series mostly up to 92.4 µM; also: nearly all actives have a fitted effect of over 50% in size; also: potency is read from the fitted curve at half-maximal effect
Outline: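 Same-well cytotoxicity read. Gli1-Luc reporter 3T3 cells; compounds 24hr, 37C/5% CO2; CellTiter-Fluor fluorescence.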

[14] = qHTS assay to identify small molecule antagonists of the sonic hedgehog signaling (Shh) pathway - cell viability counter screen (AID 1259367); details: NIH/3T3 Gli1-Luc viability, CellTiter-Fluor, 24 h; series mostly up to 92.4 µM; also: nearly all actives have a fitted effect of over 55% in size; also: potency is read from the fitted curve at half-maximal effect
Outline: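 Using CellTiter-Fluor, viability of Gli1-Luc reporter 3T3 cells is read by fluorescence in the wells used for the Shh luciferase assay. Treatment lasts 23 hr with conditioned medium, then reagent 1 hr at 37C.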

[15] = qHTS assay to identify small molecule agonists of the sonic hedgehog signaling (Shh) pathway (AID 1259368; calls by dose curve; also: nearly all actives have a fitted effect of over 15% in size); details: NIH/3T3 Gli1-Luc reporter, luciferase, 24 h; series mostly up to 92.4 µM
Outline: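 NIH/3T3-derived 3T3Gli1-Luc cells carrying a stably integrated Gli1 response element–firefly luciferase reporter were plated, left 4 hr at 37 C, then given compounds in DMSO for 24 hr. Luminescence was read 30 min after adding luciferase reagent.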

[16] = qHTS assay to identify small molecule antagonists of the sonic hedgehog signaling (Shh) pathway (AID 1259369; calls by dose curve; also: nearly all actives have a fitted effect of over 45% in size; also: potency is read from the fitted curve at half-maximal effect); details: NIH/3T3 Gli1-Luc reporter, Shh antagonist, luminescence 24 h; series mostly up to 92.4 µM
Outline: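 NIH/3T3-derived 3T3Gli1-Luc cells with stably integrated Gli1-Luc reporter were preincubated 4hr at 37 C, then given compounds in DMSO plus Shh conditioned medium and incubated 24hr. Firefly luciferase luminescence read after 30min reagent at room temperature.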

[17] = qHTS assay to identify small molecule antagonists of the androgen receptor (AR) signaling pathway using the MDA cell line in the presence of 0.5 nM R1881 - cell viability counter screen (AID 1259242); details: MDA-kb2 viability, CellTiter-Fluor protease fluorescence, 16 h; series mostly up to 92.4 µM; also: nearly all actives have a fitted effect of over 45% in size
Outline: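 MDA-kb2 cells (human breast carcinoma, stably carrying MMTV-luciferase reporter) were exposed to compounds with 0.5 nM R1881 (final) for 16 hr at 37C, 0% CO2; viability then read as live-cell protease fluorescence (CellTiter-Fluor, 30 min) in the same wells.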

[18] = qHTS assay to identify small molecule HDAC inhibitors - cell viability counter screen (AID 1259365); details: HCT-116 viability, CellTiter-Glo ATP luminescence, 2 h; series mostly up to 92.4 µM; also: nearly all actives have a fitted effect of over 50% in size
Outline: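 After overnight seeding at 1,500 cells per well, wild-type HCT-116 cultures took up compounds in DMSO for 2hr at 37 C. Viable cell content came from luminescence with CellTiter-Glo.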

[19] = target: Androgen receptor (Homo sapiens) (UniProt P10275); experiment: qHTS assay to identify small molecule antagonists of the androgen receptor (AR) signaling pathway using the MDA cell line in the presence of 0.5 nM R1881 (AID 1259243); details: MDA-kb2 MMTV-luciferase, R1881 0.5 nM, 16 h; series mostly up to 92.4 µM; also: nearly all actives have a fitted effect of over 50% in size
Outline: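 MDA-kb2 human breast carcinoma cells carrying an MMTV-luciferase reporter (AR- and GR-responsive) were plated, rested 5 hr at 37C, dosed with compounds, then stimulated with 0.5 nM R1881 (final) for 16 hr; luminescence was read after ONE-Glo.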

[20] = qHTS assay to identify small molecule phospholipidosis (PLD) inducers (AID 1259344; active = well fitted curve in the direction sought with a large enough effect; an effect the other way counts as inactive or inconclusive); details: HepG2 phospholipidosis, LipidTOX Red imaging, 24 h; series mostly up to 38.3 µM
Outline: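 Fluorescent phospholipid staining (LipidTOX Red) measured by automated microscopy in fixed HepG2 cells after 24 h treatment; nuclei counterstained with Hoechst 33342; amiodarone as reference inducer.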

Chain of Androgen receptor (Homo sapiens) (P10275 whole entry, looked up): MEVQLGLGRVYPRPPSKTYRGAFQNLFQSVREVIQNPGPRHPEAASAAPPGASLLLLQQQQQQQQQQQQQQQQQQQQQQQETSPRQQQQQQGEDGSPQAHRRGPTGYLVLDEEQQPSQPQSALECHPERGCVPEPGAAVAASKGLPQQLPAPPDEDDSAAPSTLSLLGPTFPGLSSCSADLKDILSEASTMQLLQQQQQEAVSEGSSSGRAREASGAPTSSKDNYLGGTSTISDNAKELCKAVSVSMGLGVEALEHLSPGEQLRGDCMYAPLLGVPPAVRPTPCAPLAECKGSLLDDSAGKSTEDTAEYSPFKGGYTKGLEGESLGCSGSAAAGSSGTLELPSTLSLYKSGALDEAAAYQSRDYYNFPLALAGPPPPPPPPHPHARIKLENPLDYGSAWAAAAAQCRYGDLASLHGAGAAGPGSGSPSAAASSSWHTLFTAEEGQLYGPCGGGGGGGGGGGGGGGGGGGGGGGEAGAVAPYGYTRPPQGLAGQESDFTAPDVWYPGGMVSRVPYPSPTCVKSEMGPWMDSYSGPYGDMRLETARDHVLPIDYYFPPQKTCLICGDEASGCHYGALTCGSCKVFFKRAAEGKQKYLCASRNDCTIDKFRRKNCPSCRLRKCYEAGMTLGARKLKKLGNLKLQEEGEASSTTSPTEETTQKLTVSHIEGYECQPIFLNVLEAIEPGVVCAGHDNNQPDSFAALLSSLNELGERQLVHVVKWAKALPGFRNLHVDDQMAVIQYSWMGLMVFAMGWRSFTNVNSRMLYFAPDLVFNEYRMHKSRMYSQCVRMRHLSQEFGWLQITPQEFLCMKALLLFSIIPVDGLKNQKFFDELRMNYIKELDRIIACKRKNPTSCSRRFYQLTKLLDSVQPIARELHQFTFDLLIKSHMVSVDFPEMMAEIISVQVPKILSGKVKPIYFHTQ
Chain of Estrogen receptor (Homo sapiens) (P03372 whole entry, looked up): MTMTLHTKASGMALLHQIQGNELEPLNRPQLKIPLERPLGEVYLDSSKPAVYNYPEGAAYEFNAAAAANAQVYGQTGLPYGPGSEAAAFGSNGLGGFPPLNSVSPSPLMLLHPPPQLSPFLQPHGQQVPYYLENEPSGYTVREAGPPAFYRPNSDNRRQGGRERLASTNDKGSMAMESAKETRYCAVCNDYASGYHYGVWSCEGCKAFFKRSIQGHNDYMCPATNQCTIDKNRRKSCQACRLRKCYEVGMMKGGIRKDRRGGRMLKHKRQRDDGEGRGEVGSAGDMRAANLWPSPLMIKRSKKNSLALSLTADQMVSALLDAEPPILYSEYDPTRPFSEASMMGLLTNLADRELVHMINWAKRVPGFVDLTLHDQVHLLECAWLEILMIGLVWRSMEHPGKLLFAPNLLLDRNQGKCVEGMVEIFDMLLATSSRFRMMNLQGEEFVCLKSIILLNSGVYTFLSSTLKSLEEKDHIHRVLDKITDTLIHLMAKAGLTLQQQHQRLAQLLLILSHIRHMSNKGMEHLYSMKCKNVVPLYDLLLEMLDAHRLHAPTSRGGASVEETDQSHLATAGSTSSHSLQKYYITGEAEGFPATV

| SMILES | Potency [1] | Potency [2] | Potency [3] | Potency [4] | Potency [5] | Potency [6] | Potency [7] | Potency [8] | Potency [9] | Potency [10] | Potency [11] | Potency [12] | Potency [13] | Potency [14] | Potency [15] | Potency [16] | Potency [17] | Potency [18] | Potency [19] | Potency [20] |
| --- | --- | --- | --- | --- | --- | --- | --- | --- | --- | --- | --- | --- | --- | --- | --- | --- | --- | --- | --- | --- |
| C/C(C=O)=C\c1ccccc1 | inactive | inactive | inactive | inactive | inactive | inactive | inactive | inactive | inactive | inactive | inactive | 30 µM (active) | inactive | inactive | inactive | inactive | – | – | – | – |
| CC1CCc2nccnc21 (stereo not given) | inactive | inactive | inactive | inactive | inactive | inactive | inactive | – | – | inactive | inactive | inactive | inactive | inactive | inactive | inactive | inactive | inactive | – | – |
| CCCCCCCCCCCCCCCCCC(=O)OCC(CC)CCCC (stereo not given) | inactive | inactive | inactive | inactive | inactive | inactive | inactive | inactive | – | inactive | – | inactive | inactive | inactive | inactive | inactive | inactive | inactive | – | – |
| O=S(=O)(Cl)c1c(Cl)cccc1Cl | inactive | inactive | inactive | inactive | inactive | inactive | – | inactive | inactive | inactive | inactive | inactive | – | inactive | inactive | – | inactive | inactive | inactive | – |
| CCCCOC(=O)CCCCC(=O)OCCCC | inactive | inactive | inactive | inactive | inactive | inactive | inactive | inactive | inactive | – | – | inactive | inactive | inactive | inactive | inactive | inactive | inactive | – | – |
| Cc1ccc(N(CCO)CCO)cc1 | inactive | inactive | inactive | inactive | inactive | inactive | inactive | inactive | – | inactive | inactive | inactive | inactive | inactive | inactive | inactive | inactive | inactive | – | – |
| CCC1CCC(CCC(=O)O)C1 (stereo not given) | inactive | inactive | inactive | inactive | inactive | inactive | inactive | inactive | – | inactive | – | inactive | inactive | inactive | inactive | inactive | inactive | inactive | – | – |
| CC[C@H]1OC(=O)[C@H](C)[C@@H](O[C@H]2C[C@@](C)(OC)[C@@H](O)[C@H](C)O2)[C@H](C)[C@@H](O[C@@H]2O[C@H](C)C[C@H](N(C)C)[C@H]2O)[C@](C)(O)C[C@@H](C)/C(=N\OCOCCOC)[C@H](C)[C@@H](O)[C@]1(C)O | inactive | inactive | inactive | inactive | inactive | inactive | – | inactive | inactive | 10.2 µM (active) | inactive | inactive | 5.09 µM (active) | 8.07 µM (active) | inactive | 12.8 µM (active) | inactive | inactive | – | inactive |
| C=C(C)c1ccccc1 | inactive | inactive | inactive | inactive | inactive | inactive | inactive | inactive | inactive | – | – | inactive | inactive | inactive | – | inactive | inactive | – | – | – |
| O=C(O)/C=C/c1ccc(O)c(O)c1 | inactive | inactive | inactive | inactive | inactive | inactive | – | inactive | inactive | inactive | – | inactive | inactive | inactive | inactive | inactive | inactive | inactive | inactive | – |
| CC1=C2[C@@H]([C@H](C)CC[C@H]2/C=C(\C)C(=O)O)[C@H](O)C1 | inactive | inactive | inactive | inactive | inactive | inactive | inactive | inactive | – | inactive | inactive | inactive | inactive | inactive | inactive | – | inactive | inactive | – | – |
| Cc1cn([C@H]2C[C@H](F)[C@@H](CO)O2)c(=O)[nH]c1=O | inactive | inactive | inactive | inactive | inactive | inactive | inactive | inactive | – | inactive | inactive | inactive | inactive | inactive | inactive | inactive | inactive | inactive | inactive | inactive |
| COC(CC(C)CCCC(C)(C)O)OC (stereo not given) | inactive | inactive | inactive | inactive | inactive | inactive | inactive | inactive | inactive | – | – | inactive | inactive | inactive | – | inactive | inactive | inactive | – | – |
| Cc1cc([N+](=O)[O-])ccc1N | inactive | inactive | inactive | inactive | inactive | inactive | inactive | inactive | inactive | – | inactive | inactive | – | – | inactive | inactive | – | – | – | – |
| CCCCCCOC(=O)CCCCC | inactive | inactive | inactive | inactive | inactive | inactive | inactive | inactive | – | inactive | – | inactive | inactive | inactive | inactive | inactive | – | inactive | – | – |

Reference: PubChem BioAssay (Tox21)
